Mtb BioA inh: blocks M. tuberculosis BioA enzyme activity; AID 602481; purified M. tuberculosis BioA enzyme, plate reader; inhibition, % at 9.99 µM; 0.096% of 360,000 active; in the data active = inhibition above about 40%
Vc quorum ag-1: inducers of Vibrio cholerae quorum light production without autoinducers. 0.16% of 350,000 active. AID 588436. V. cholerae BH1578 lux reporter, luminescence, 6 h. activation, % at 18.7 µM; in the data active = activation mostly above about 9.7%, no sharp cut-off
Mtb FBA inh: Mtb fructose-bisphosphate aldolase inhibition; purified M. tuberculosis FBA, fluorescence read-out; inhibition, % at 1 µM; 2.3% of 360,000 active; AID 588726;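 also: 0% = vehicle and 100% = reference inhibitor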
Target sequence (P9WQA3 whole entry, looked up): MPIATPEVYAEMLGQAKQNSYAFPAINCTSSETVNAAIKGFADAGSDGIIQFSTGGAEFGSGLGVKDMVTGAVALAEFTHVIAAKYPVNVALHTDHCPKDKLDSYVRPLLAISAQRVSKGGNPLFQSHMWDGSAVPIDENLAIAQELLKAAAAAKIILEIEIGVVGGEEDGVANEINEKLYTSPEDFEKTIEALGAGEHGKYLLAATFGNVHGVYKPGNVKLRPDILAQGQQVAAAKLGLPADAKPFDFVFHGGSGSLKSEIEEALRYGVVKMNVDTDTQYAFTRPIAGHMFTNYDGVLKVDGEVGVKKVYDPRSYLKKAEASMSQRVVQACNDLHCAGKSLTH
GDH-TPI counter-1: GDH-TPI coupled enzyme inhibition counter-screen; GDH-TPI coupled enzyme counterscreen, NADH absorbance; inhibition, % at 4.8 µM; 1.2% of 360,000 active; AID 588335; in the data active = inhibition above about 30%;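 also: 0% = DMSO wells and 100% = wells lacking the enzyme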
Vc quorum ag-2: quorum light induction in BH1578 reporter strain; shares compounds with Vc quorum ag-1; V. cholerae BH1578 lux reporter, luminescence, 6 h; activation, % at 50 µM; 620 tested, under 10 active; AID 602243; call rule not given here
HeLa tox: cytotoxicity in HeLa cells at 24 hours. shares compounds with Vc quorum ag-1. HeLa viability, CellTiter-Glo ATP luminescence. activity change, negative = cytotoxicity, % at 35 µM. 25 tested, under 10 active. AID 624140;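 active = signal drop with fitted half-maximal concentration at or below twice the highest valid dose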
Mtb FBA confirm: Mtb FBA inhibition, confirmed | 78% of 5,600 active | shares compounds with Mtb FBA inh | inhibition, % at 1 µM | purified M. tuberculosis FBA, fluorescence read-out | AID 651616;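 also: 0% = vehicle wells and 100% = reference inhibitor wells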
GDH-TPI counter-2: inhibits GDH-TPI coupling enzymes, flagging Mtb FBA hits. inhibition, % at 1 µM. shares compounds with Mtb FBA inh. 81% of 5,600 active. GDH-TPI coupled enzyme counterscreen, fluorescence; in the data active = inhibition above about 10%
Active calls of the source: *; i = inactive; ? = inconclusive; . = no result given; + = active, no number. Only some compounds are listed: those with a hit (about 3% of all), similar ones and a draw of the others. Rule as the data show it, unless noted: active = inhibition above about 27%; inactive = the rest.

SMILES	Mtb BioA inh	Vc quorum ag-1	Mtb FBA inh	GDH-TPI counter-1	Vc quorum ag-2	others
O=C(c1cccc(S(=O)(=O)N2CCc3ccccc32)c1)N1CCOCC1	-1	288*	-1	-1	0
C[C@H](CO)N1C[C@H](C)[C@H](CN(C)C(=O)c2ccc3c(c2)OCO3)Oc2ncc(/C=C/c3ccccc3)cc2C1=O	15	.	.	.	.
C[C@@H](NC(=O)C[C@@H]1CC[C@H](NC(=O)C2CCC2)[C@@H](CO)O1)c1ccccc1	-1	.	.	.	.
CC(C)(c1ccc(O)cc1)c1ccc(O)cc1	1	0	-2	6	.
CN1c2ccc(-c3ccc(F)cc3)cc2[C@@H]2[C@@H](CCN2S(=O)(=O)c2ccc(F)cc2)[C@H]1CO	12	.	.	.	.
CCOC(=O)c1c(NC(=S)Nc2ccc(Cl)cc2)sc(C)c1C	0	12	2	-1	1
CC(C)c1ccc(CNc2nnnn2C)cc1	-3	.	-1	5	i
O=C(Nc1c(F)c(F)c(F)c(F)c1F)C1CCCCC1	2	25	-3	-4	2
O=C(O)CN1CCN(Cc2ccc(F)cc2Cl)C1=O	0	12	0	9	0
CC(=O)Nc1cccc2c1C(=O)NC2=O	2	i	28*	2	.	Mtb FBA confirm=54*;GDH-TPI counter-2=43*
Cc1c(C)c2ccc(OCC(=O)N3C[C@H]4C[C@@H](C3)c3cccc(=O)n3C4)c(C)c2oc1=O	4	-1	34*	14	.	Mtb FBA confirm=68*;GDH-TPI counter-2=40*
CC(NC(=O)CN1CCN(c2ccccc2F)CC1)c1ccccc1 (centres undefined)	-3	27	1	17	1
COCC#Cc1ccc2c(c1)O[C@H](CN(C)C)[C@H](C)CN([C@H](C)CO)S2(=O)=O	-2	.	.	.	.
CCNC(=O)C[C@H]1CC[C@@H]2[C@@H](COc3ccc(NC(=O)C4CCCCC4)cc3C(=O)N2C)O1	1	.	.	.	.
COc1cccc(NC(=O)CN(C)C(=O)c2cc(-c3ccco3)nc3ccccc23)c1	-1	-1	69*	14	.	Mtb FBA confirm=3;GDH-TPI counter-2=0
O=C(c1cc2ccccc2cc1O)N1CCN(c2ccccc2O)CC1	5	12	-1	-5	0
N#Cc1ccccc1NC(=O)CNc1ccccc1N1CCCCC1	-3	160*	0	6	255
CCCCOCC(O)CN1CCN(C(C)=O)CC1 (centres undefined)	-1	12	5	1	2
C/C(=N\NC(=O)c1nc2ccccn2c1C)c1ccco1	.	0	-3	24	.
c1csc(-c2nc3c4ccccc4c4ccccc4c3[nH]2)c1	.	1	58*	7	.	Mtb FBA confirm=+;GDH-TPI counter-2=+
Cc1nnc2c3ccccc3c(-c3ccc(O)cc3)nn12	.	84*	2	16	412
O=C(CC1NC(=O)NC1=O)Nc1ccc(Cl)cc1 (centres undefined)	1	7	0	-9	0
Cc1ccc(S(=O)(=O)NCC[C@@H]2CC[C@H](NC(=O)c3cnccn3)[C@H](CO)O2)cc1	3	.	.	.	.
Clc1ccc(Sc2ccc(/C=N/n3cnnc3)o2)cc1	11	-6	2	22	.
O=C(NCCC(=O)N1CCN(c2ccc(F)cc2)CC1)c1ccco1	3	12	-1	-4	100
SMILES	Mtb BioA inh	Vc quorum ag-1	Mtb FBA inh	GDH-TPI counter-1	Vc quorum ag-2	others
O=C(CSc1nnc2ccccn12)c1ccc2c(c1)OCCO2	-4	+	-1	5	i
CCOC(=O)C1CCN(C(=O)Nc2ccc3c(c2)nc(C)n3C)CC1	.	?	0	0	0
CNC(=O)C(C#N)(Cc1cc(C(C)=O)ccc1OC)Cc1cc(C(C)=O)ccc1OC	0	0	37*	4	.	Mtb FBA confirm=1;GDH-TPI counter-2=-4
COc1ccc(C(CNC(=O)c2ccc(-n3cnnn3)cc2)N2CCOCC2)cc1 (centres undefined)	0	i	43*	5	.	Mtb FBA confirm=175*;GDH-TPI counter-2=153*
Cc1[nH]nc2c1-c1nc3ccccc3nc1C(C)(C)C2	.	21	38*	25	.	Mtb FBA confirm=16;GDH-TPI counter-2=18*
COc1cc(N)c(C(=O)c2nccc3cc(OC)c(OC)cc23)cc1OC	2	i	-3	9	.
Cc1ccc(C)c(C(=O)CN2C(=O)NC3(CCCCCC3)C2=O)c1	-3	12	-2	0	0
O=c1c2ccccc2nc2n1CCCN2	0	i	70*	4	.	Mtb FBA confirm=+;GDH-TPI counter-2=+
CCc1nc(NCCN2CCOCC2)c2oc3ccccc3c2n1	1	i	2	-6	.
O=C(COc1cccc(Cl)c1)Nc1ccccc1N1CCCCC1	-3	19	-1	-1	0
Cc1ccc(OCC(=O)NC2CCS(=O)(=O)C2)c([N+](=O)[O-])n1 (centres undefined)	1	12	0	0	0
C[C@@H]1CCCCO[C@@H](CN(C)Cc2ccc3c(c2)OCO3)[C@@H](C)CN([C@H](C)CO)C(=O)c2cc(NC(=O)c3ccccc3)ccc2O1	-1	.	.	.	.
COC(=O)C[C@H]1C[C@H]2c3cc(N(C)C)ccc3O[C@H]2[C@@H](CO)O1	0	.	.	.	.
CCCc1cc(=O)oc2cc(OCC(=O)NCCCn3ccnc3)c(Cl)cc12	1	0	3	12	.
CCc1nc(NCCCN2CCOCC2)c2oc3ccccc3c2n1	-3	12	5	11	0
C[C@H](CO)N1C[C@H](C)[C@H](CN(C)CC2CC2)OCCCC[C@H](C)Oc2ccc(NS(=O)(=O)c3cn(C)cn3)cc2C1=O	-2	.	.	.	.
CSc1nc2ncc3c(n2n1)CC1c2ccccc2CCN1C3=O (centres undefined)	0	-1	53*	10	.	Mtb FBA confirm=76*;GDH-TPI counter-2=58*
COCCCNC(=O)c1ccc2c(=O)n(C3CCCC3)c(=S)[nH]c2c1	0	7	0	-4	0
O=S(=O)(N[C@H]1CC[C@H](CCn2cc(-c3ccc(F)cc3)nn2)O[C@H]1CO)c1ccccc1F	2	.	.	.	.
CCNc1nc(NCC)nc(N/N=C/c2ccc(O)c(O)c2)n1	.	0	-3	11	.
COc1cccc(CNC(=O)COC(=O)CN(C)S(=O)(=O)c2ccc(NC(C)=O)cc2)c1	0	12	-2	-5	0
COc1ccc(OC)c(NC(=O)COC(=O)c2cc3c(s2)CCC3)c1	.	22	-1	7	2
Cc1[nH]c2ccccc2c1/C=N/NC(=O)c1cccc(S(=O)(=O)Nc2ccccc2Cl)c1	-1	i	1	19	.
CCOC(=O)CC1C(=O)NCCN1C(=O)c1cccc(C(F)(F)F)c1 (centres undefined)	0	17*	1	10	1
CCC(C)Cn1c(S(=O)(=O)O)nc2ccccc21 (centres undefined)	0	24	-1	-5	0
CCOC(=O)c1sc2nc3c(cc2c1N)COC(C)(CC)C3 (centres undefined)	0	.	4	7	.
N/C(=N\N=C\c1ccco1)SC1CC(=O)N(c2ccccc2)C1=O (centres undefined)	.	3	2	26	.
